As usually defined, the AC50 is the midpoint of the concentration-response curve, whichever way the signal moves.

The text below walks through data of PubChem BioAssay (EPA / NIEHS).

Calls of active or inactive are those of the source. Rule for the calls: active = hit-call score of the fitted dose curve at least 0.9, where 1 is the maximum; inactive = score below 0.9.

Settings in all cases: mRNA level, 48 h; actives raise or lower the signal
Read-out in experiment [1]: Forkhead box O1 (FOXO1), FOXO1 (gene 2308)
The experiment can be described thus: LTEA_HepaRG_FOXO1: Life Technologies and Expression Analysis (LTEA) Assay for Forkhead box O1 (FOXO1) using HepaRG (AID 2283456). The essentials: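 HepaRG, 48 h exposure, 8-pt half-log series from 100 uM in 0.5% DMSO, duplicates; Fluidigm qRT-PCR mRNA, housekeeping-normalised; bidirectional fit vs DMSO baseline.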

Read-out in experiment [2]: growth arrest and DNA damage 45 (GADD45A), GADD45A (gene 1647)
Briefly: LTEA_HepaRG_GADD45A: Life Technologies and Expression Analysis (LTEA) Assay for growth arrest and DNA damage 45 (GADD45A) using HepaRG (AID 2283458). An outline of the steps:
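GADD45A expression was measured by TaqMan qRT-PCR against three housekeeping genes (ACTB, GAPDH, POLR2A) after 48 h treatment of HepaRG cells. Eight-point half-log series up to 100 uM in 0.5% DMSO, run in duplicate.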

Read-out in experiment [3]: Forkhead box O3 (FOXO3), FOXO3 (gene 2309)
Briefly: LTEA_HepaRG_FOXO3: Life Technologies and Expression Analysis (LTEA) Assay for Forkhead box O3 (FOXO3) using HepaRG (AID 2283459). An outline of the steps:
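qRT-PCR readout of FOXO3 transcript, normalized to three housekeeping genes (ACTB, GAPDH, POLR2A); gain or loss fitted against 0.5% DMSO vehicle. HepaRG cells, 48 h chemical exposure, 8-point half-log series, top 100 uM.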

Read-out in experiment [4]: growth arrest and DNA damage 45 (GADD45B), GADD45B (gene 4616)
Briefly: LTEA_HepaRG_GADD45B: Life Technologies and Expression Analysis (LTEA) Assay for growth arrest and DNA damage 45 (GADD45B) using HepaRG (AID 2283461). An outline of the steps: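 Differentiated HepaRG cells, plated 48 h then switched to serum-free induction medium, were exposed 48 h in duplicate to eight half-log concentrations from 100 uM in 0.5% DMSO; mRNA quantified by qRT-PCR, normalized to ACTB/GAPDH/POLR2A, bidirectional fit versus DMSO.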

Read-out in experiment [5]: ABC Transporter (ABCC3), ABCC3 (gene 8714)
The experiment can be described thus: LTEA_HepaRG_ABCC3: Life Technologies and Expression Analysis (LTEA) Assay for ABC Transporter (ABCC3) using HepaRG (AID 2283462). The essentials: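 HepaRG cells in serum-free induction medium were exposed for 48 h in duplicate to 8-point half-log concentrations topping at 100 uM in 0.5% DMSO. ABCC3 mRNA was measured by qRT-PCR normalized to ACTB, GAPDH and POLR2A, with bidirectional fitting versus DMSO.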

Read-out in experiment [6]: ABC Transporter (ABCB11), ABCB11 (gene 8647)
The experiment can be described thus: LTEA_HepaRG_ABCB11: Life Technologies and Expression Analysis (LTEA) Assay for ABC Transporter (ABCB11) using HepaRG (AID 2283463). The essentials: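 HepaRG, 48 h exposure, 8-pt half-log CRC top 100 uM, 0.5% DMSO vehicle, duplicates. Readout: TaqMan qRT-PCR of ABCB11 mRNA, housekeeping-normalized (ACTB/GAPDH/POLR2A). Bidirectional fit vs DMSO baseline.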

Read-out in experiment [7]: ABC Transporter (ABCC2), ABCC2 (gene 1244)
Briefly: LTEA_HepaRG_ABCC2: Life Technologies and Expression Analysis (LTEA) Assay for ABC Transporter (ABCC2) using HepaRG (AID 2283464). An outline of the steps:
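HepaRG cells were plated 48 h, switched to serum-free induction medium, then exposed in duplicate for 48 h to 8 concentrations (top 100 uM, half-log steps, 0.5% DMSO). ABCC2 mRNA was measured by qRT-PCR normalized to ACTB/GAPDH/POLR2A; bidirectional fitting versus DMSO.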

Read-out in experiment [8]: Broad substrate specificity ATP-binding cassette transporter ABCG2 (Homo sapiens) (UniProt Q9UNQ0)
Briefly: LTEA_HepaRG_ABCG2: Life Technologies and Expression Analysis (LTEA) Assay for ABC Transporter (ABCG2) using HepaRG (AID 2283465). An outline of the steps:
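HepaRG, 48 h exposure, 8-pt half-log series from 100 uM, 0.5% DMSO vehicle, duplicates. Readout: ABCG2 transcript by qRT-PCR (Fluidigm array), housekeeping-normalized; bidirectional curve fit relative to DMSO baseline.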

Broad substrate specificity ATP-binding cassette transporter ABCG2 (Homo sapiens), sequence (Q9UNQ0 whole entry, looked up): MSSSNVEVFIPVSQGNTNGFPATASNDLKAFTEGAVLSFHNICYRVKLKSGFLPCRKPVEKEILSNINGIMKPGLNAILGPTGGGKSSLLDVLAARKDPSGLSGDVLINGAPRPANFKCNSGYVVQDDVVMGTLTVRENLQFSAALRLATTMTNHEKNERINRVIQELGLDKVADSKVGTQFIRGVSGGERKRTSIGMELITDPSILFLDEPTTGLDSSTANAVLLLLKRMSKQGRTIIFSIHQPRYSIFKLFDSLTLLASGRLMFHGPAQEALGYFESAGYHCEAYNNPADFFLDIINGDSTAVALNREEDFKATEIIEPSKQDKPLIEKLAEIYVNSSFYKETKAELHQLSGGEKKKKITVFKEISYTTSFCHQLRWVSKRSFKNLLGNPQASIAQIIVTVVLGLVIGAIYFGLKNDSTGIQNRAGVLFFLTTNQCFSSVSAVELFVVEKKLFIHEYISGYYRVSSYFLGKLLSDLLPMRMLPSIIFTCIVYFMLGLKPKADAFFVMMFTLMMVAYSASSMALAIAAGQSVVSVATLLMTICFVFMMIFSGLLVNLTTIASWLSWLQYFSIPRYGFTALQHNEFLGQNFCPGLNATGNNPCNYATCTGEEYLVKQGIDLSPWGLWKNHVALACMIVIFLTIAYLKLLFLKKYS

Consider `N#Cc1ccc(N(CC(N)=O)CC(F)(F)F)cc1C(F)(F)F`, for which the compound was called inactive in experiment [1], in experiment [2], in experiment [3], in experiment [4], in experiment [5] and in experiment [7]. For the same compound, the outcome in experiment [8] was inactive. For the same compound, the half-maximal activity concentration (AC50) in experiment [6] is 0.353 µM (active).

`ClC1=C(Cl)[C@]2(Cl)[C@@H]3[C@@H](Cl)[C@H]4O[C@H]4[C@@H]3C1(Cl)C2(Cl)Cl`: the compound was called inactive in experiment [1], in experiment [2], in experiment [3], in experiment [4], in experiment [5] and in experiment [6]. Besides, in experiment [7], the call was inactive. Moreover, the AC50 in experiment [8] is 15.8 µM (active).

As to `Oc1c(Cl)c(Cl)c(Cl)c(Cl)c1Cl`, the AC50 in experiment [1] was 6.85 µM (active); in experiment [2], 6 µM (active); in experiment [3] it was 1.64 µM (active); in experiment [4] it was 15 µM (active); in experiment [5] it was 2.09 µM (active); in experiment [6] it was 3.29 µM (active). Further, the concentration at half-maximal activity (AC50) is 2.03 µM (active) in experiment [7] and 6.05 µM (active) in experiment [8].

As to `Cc1cc2c3c(c1)C(c1ccccc1)=N[C@@H](NC(=O)c1ccncc1)C(=O)N3CC2`, the compound was called inactive in experiment [1], in experiment [2], in experiment [4], in experiment [5], in experiment [6] and in experiment [7]. Moreover, the AC50 in experiment [3] was 50 µM (active); in experiment [8] it was 10.1 µM (active).

Turning to `CC(C)(c1ccccc1)c1ccc(O)cc1`, the compound was classed as inactive in experiment [1], in experiment [2], in experiment [3], in experiment [4], in experiment [5] and in experiment [7]. Also, in experiment [8], the result was inactive. For the same compound, the AC50 in experiment [6] was 76.1 µM (active).

Consider `Cc1cccc([N+](=O)[O-])c1`, for which the result in experiment [1], in experiment [2], in experiment [3], in experiment [4], in experiment [5] and in experiment [6] was inactive. In addition, the result in experiment [7] and in experiment [8] was inactive.

As to `O=NN(c1ccccc1)c1ccccc1`, the outcome in experiment [1], in experiment [3], in experiment [4], in experiment [5], in experiment [6] and in experiment [7] was inactive. Further, the result in experiment [8] was inactive. Moreover, in experiment [2], the AC50 was 78.8 µM (active).

With `CCCCCCCCCc1ccc(O)cc1`, the compound was called inactive in experiment [1], in experiment [2], in experiment [3], in experiment [4], in experiment [5] and in experiment [6]. Besides, the result in experiment [7] and in experiment [8] was inactive.

Take `C[C@]12CCC(=O)C=C1CC[C@@H]1[C@@H]2CC[C@]2(C)C(=O)CC[C@@H]12`: the outcome in experiment [1], in experiment [3], in experiment [4] and in experiment [5] was inactive. In addition, the AC50 in experiment [2] was 50 µM (active); in experiment [6], 2.67 µM (active); in experiment [7], 50 µM (active); in experiment [8], 19.7 µM (active).

`CCOC(=O)C(O)(c1ccc(Cl)cc1)c1ccc(Cl)cc1`: the compound was called inactive in experiment [1], in experiment [2], in experiment [3], in experiment [4], in experiment [5] and in experiment [7]. In addition, the compound was called inactive in experiment [8]. Also, the concentration at half-maximal activity (AC50) in experiment [6] was 38.9 µM (active).

For the compound `C=CC(N)=O`, the outcome in experiment [1], in experiment [2], in experiment [3], in experiment [4], in experiment [5] and in experiment [6] was inactive. The compound was called inactive in experiment [7] and in experiment [8].

For the compound `Oc1ccc(Cl)cc1Cl`, the compound was called inactive in experiment [1], in experiment [2], in experiment [4], in experiment [5], in experiment [6] and in experiment [7]. In addition, the call in experiment [8] was inactive.

Take `CC(C)C(=O)OCC(C)(C)C(OC(=O)C(C)C)C(C)C` (stereo not given): the compound was called inactive in experiment [1], in experiment [2], in experiment [3], in experiment [4], in experiment [5] and in experiment [6]. The compound was called inactive in experiment [7] and in experiment [8].

For the compound `O=C(O)C(F)(F)C(F)(F)C(F)(F)C(F)(F)C(F)(F)F`, the compound was classed as inactive in experiment [1], in experiment [2], in experiment [3], in experiment [4], in experiment [5] and in experiment [6]. In experiment [7], the call was inactive. For the same compound, the AC50 in experiment [8] is 9.92 µM (active).

`ClC(Cl)=C(c1ccc(Cl)cc1)c1ccc(Cl)cc1`: the compound was classed as inactive in experiment [1], in experiment [3], in experiment [4], in experiment [5] and in experiment [6]. The figures for the concentration at half-maximal activity (AC50) in experiment [2], in experiment [7] and in experiment [8] were 0.0693 µM (active), 10.8 µM (active) and 8.74 µM (active), respectively.

As to `Cc1ccccc1[N+](=O)[O-]`, the result in experiment [1], in experiment [2], in experiment [3], in experiment [4], in experiment [5] and in experiment [6] was inactive. The result in experiment [7] and in experiment [8] was inactive.

Take `Cc1ccccc1O`: the outcome in experiment [1], in experiment [2], in experiment [3], in experiment [4], in experiment [5] and in experiment [6] was inactive. Also, the compound was called inactive in experiment [7] and in experiment [8].
